# Menin MLL FP TR: displaces Texas Red mutant MLL peptide from human menin; O00255; Menin + Texas Red MLL mutant peptide, fluorescence polarization; Potency, µM (top dose mostly 61.6 µM), hits mostly inhibitors; hit rate 0.23% among 270,000; AID 1768; active means well fitted inhibition curve with a large enough effect in the polarisation, with a control signal flat, not every such curve was filed as active; inconclusive means small, poorly fitted or top-dose-only effect, or effect the other way, or a change in a side signal; inactive means no such curve, though single readings can be large or run the other way; the % refers to the polarisation
# Target sequence (O00255 whole entry, looked up): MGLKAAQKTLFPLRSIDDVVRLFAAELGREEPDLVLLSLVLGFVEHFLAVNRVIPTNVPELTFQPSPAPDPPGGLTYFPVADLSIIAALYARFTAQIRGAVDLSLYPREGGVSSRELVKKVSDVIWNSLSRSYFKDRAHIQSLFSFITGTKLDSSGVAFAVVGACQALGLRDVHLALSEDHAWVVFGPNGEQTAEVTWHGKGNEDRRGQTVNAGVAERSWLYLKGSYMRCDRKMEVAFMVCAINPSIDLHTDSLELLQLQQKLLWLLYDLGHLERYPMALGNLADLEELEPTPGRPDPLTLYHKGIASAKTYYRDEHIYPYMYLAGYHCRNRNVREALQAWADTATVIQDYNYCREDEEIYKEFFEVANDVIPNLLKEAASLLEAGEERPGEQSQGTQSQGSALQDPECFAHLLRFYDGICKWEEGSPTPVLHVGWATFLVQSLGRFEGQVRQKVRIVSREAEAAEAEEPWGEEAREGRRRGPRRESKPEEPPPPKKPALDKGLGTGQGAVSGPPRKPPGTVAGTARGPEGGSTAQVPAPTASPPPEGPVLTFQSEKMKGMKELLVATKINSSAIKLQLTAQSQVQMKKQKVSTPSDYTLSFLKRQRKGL
# CXXC DNA block: blocks binding of human MLL CXXC domain to DNA | AID 2662 | hit rate 0.037% among 290,000 | MLL-CXXC / FITC-HOXA9 DNA fluorescence polarization | Potency, µM (highest dose often 115 µM), most hits filed as inhibitors; active means well fitted inhibition curve with a large enough effect in the polarisation, with a control signal flat, not every such curve was filed as active; inconclusive means small, poorly fitted or top-dose-only effect, or effect the other way, or a change in a side signal; inactive means no such curve, though single readings can be large or run the other way; the % refers to the polarisation
#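 Purified MLL-CXXC (added from a 7 uM solution) was preincubated 5 min at ambient with pinned compounds in 50 mM Tris-HCl pH 7.5, 50 mM NaCl, 1 mM DTT, 0.05% BSA. Fluorescein-labeled HOX-A9 DNA (50 nM solution) followed, 30 min, then polarization read.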
# Tb PFK inh-1: blocks T. brucei phosphofructokinase; O15648; T. brucei PFK, ADP-Glo luminescence; Potency, µM (titrated, usually from 57.5 µM), hits mostly inhibitors; hit rate 0.17% among 330,000; further: nearly all actives have a fitted effect of over 60% in size
#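 ADP-Glo luminescence quantified ADP after 45 min at room temperature, with 1.25 nM T. brucei PFK, 0.1 mM ATP and 0.5 mM fructose-6-phosphate in pH 8.0 TEA buffer. qHTS titrations up to 57 µM; curves classified by quality.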
# Menin MLL FP FL: inhibitors of human menin-MLL interaction, wild-type MLL peptide | AID 1766 | 290,000 tested, under 10 active | FP activity change, % at 61.4 µM | Fluorescence polarization, fluorescein-MLL peptide displacement from menin; active means well fitted curve in the direction sought with a large enough effect in the polarisation, not every such curve was filed as active; inconclusive means small, poorly fitted or top-dose-only effect, or effect the other way, or a change in a side signal; inactive means no such curve, though single readings can be large or run the other way; the % refers to the polarisation
# GoLoco inh red: blocks human Gai1 binding to RGS12 GoLoco peptide, red readout; P63096; Gai1:RGS12 GoLoco peptide FP, rhodamine, 10 min; Potency, µM (series often up to 61.6 µM), hits mostly inhibitors; hit rate 0.44% among 230,000; active means well fitted inhibition curve with a large enough effect, not every such curve was filed as active; inactive means no such curve, though single readings can be large or run the other way; further: nearly all actives have a fitted effect of over 30% in size
# TbPFK ATP: inhibits T. brucei PFK measured by ATP depletion; shares compounds with Tb PFK inh-1; Tb PFK enzyme, ATP depletion, Kinase-Glo Plus luminescence; Potency, µM (top dose mostly 57.5 µM); hit rate 47% among 1,100; AID 504636; calls by dose curve; further: nearly all actives have a fitted effect of over 60% in size
# Tb PFK inh-2: validation of T. brucei phosphofructokinase inhibitors; shares compounds with Tb PFK inh-1; Potency, µM (top dose mostly 57.5 µM), usual class: inhibitors; purified T. brucei PFK, ADP-Glo luminescence, 45 min; hit rate 41% among 1,100; further: nearly all actives have a fitted effect of over 60% in size
# Hits are given with their value; - = inactive; ? = inconclusive; . = no result shown; [ ] = remark or other dose. A selection: hits, their analogues and other compounds. The true share with any hit is near 0.43%. Unless noted, the call rests on the fitted dose curve; in most records, active means well fitted inhibition curve with a large enough effect; inconclusive means small, poorly fitted or top-dose-only effect, or effect the other way; inactive means flat fitted curve, though single readings scatter.
SMILES,Menin MLL FP TR,CXXC DNA block,Tb PFK inh-1,Menin MLL FP FL,GoLoco inh red,TbPFK ATP,Tb PFK inh-2
O=C(CC(=O)Nc1ccc(Cl)cc1)N/N=C\c1cccc(F)c1,.,-,-,.,.,.,.
CC(=O)c1cccc(-n2nnnc2SCC(=O)Nc2cc(C)on2)c1,.,-,-,.,.,.,.
COc1ccccc1CNC(=O)c1ccc(CS(=O)(=O)c2ccc(C)cc2)o1,-,-,-,-,.,.,.
O=c1cc(-c2ccc(O)c(O)c2)oc2cc(O)cc(O)c12,?,-,?,?,-,-,?
COc1ccc(/C=N/NC(=O)Cc2ccc(Cl)cc2)cc1OC,-,-,?,-,-,?,?
Nc1c(C(=O)NC2CC2)sc2nc3c(c(-c4ccco4)c12)CC/C3=C/c1ccco1,?,-,6.7µM,-,-,?,?
Cn1c(CNC(=O)c2ccc3c(c2)OCO3)nnc1SCC(=O)Nc1ccc(F)cc1,-,-,-,-,.,.,.
CCc1ccc(CNCCc2ccc(F)cc2)cc1,-,-,-,-,-,.,.
O=[N+]([O-])c1ccc(CSc2nnc(-c3cnccn3)o2)cc1,?,-,23.9µM,-,-,?,?
CCCNC(=O)[C@H]1O[C@@H]1C(=O)N[C@H](C(=O)N1CCC[C@H]1C(=O)OC)[C@@H](C)CC,.,.,.,.,-,.,.
O=[N+]([O-])/C=C\c1ccc(N2CCCC2)c(F)c1,-,-,?,-,-,2.4µM,6µM
COc1cc(F)cc(-c2ccc3c(c2)c(C#Cc2ccsc2)c(-c2cc(OC)cc(OC)c2)n3C)c1,.,.,-,.,.,.,.
C#C[C@]1(OC(C)=O)CC[C@H]2[C@@H]3CCC4=C/C(=N/O)CC[C@@H]4[C@H]3CC[C@@]21CC,-,-,.,-,.,.,.
CCOc1cc(/C=C\[N+](=O)[O-])ccc1OCC(=O)Nc1ccccc1C,-,-,?,-,-,-,?
Cc1ccc(C)c(OCCCC(=O)Nc2ccc(N3CCOCC3)cc2)c1,-,-,?,-,-,-,-
Cc1cc(C)nc(/N=C(\N)c2c(O)[nH]c(=O)[nH]c2=O)n1,-,-,?,-,-,?,-
Cc1cc(NC(=O)Cn2nc([N+](=O)[O-])c(Br)c2C)no1,-,-,27µM,-,-,21µM,?
O=C(Cc1ccc(Cl)c(Cl)c1)Nc1cccnc1,-,-,15.1µM,-,.,3.79µM,12µM
Cc1cc2c(cc1[N+](=O)[O-])NC(CNC(C)C)CC2 (configuration not stated),-,-,12µM,-,-,27µM,17µM
COC(=O)NCc1ccc(Cl)c(Cl)c1,-,-,21µM,-,-,11µM,30µM
Clc1ccc(CSC2=NCCCN2)cc1Cl,?,-,5.4µM,-,-,11µM,21µM
